Drawing on PubChem BioAssay (Tox21), this text covers Potency, activity, negative = inhibition and activation for 40 compounds.

Several values for one entry are separate records, joined by “and”; a condition that tells them apart may be missing. Equal entries are not always repeated. Inconclusive results are not listed. A call without a number means that no potency is given here. A number with no mark means an inactive call. Activity calls are given as the source filed them. Unless noted, calls follow the shape of the dose curve; as a rule, active = well fitted curve in the direction sought with a large enough effect in the repeat runs; inconclusive = weak or mixed curves; inactive = no such curve, though single readings can be large; an effect the other way counts as inactive or inconclusive.

Sequence of Estrogen receptor (Homo sapiens) (P03372 whole entry, looked up): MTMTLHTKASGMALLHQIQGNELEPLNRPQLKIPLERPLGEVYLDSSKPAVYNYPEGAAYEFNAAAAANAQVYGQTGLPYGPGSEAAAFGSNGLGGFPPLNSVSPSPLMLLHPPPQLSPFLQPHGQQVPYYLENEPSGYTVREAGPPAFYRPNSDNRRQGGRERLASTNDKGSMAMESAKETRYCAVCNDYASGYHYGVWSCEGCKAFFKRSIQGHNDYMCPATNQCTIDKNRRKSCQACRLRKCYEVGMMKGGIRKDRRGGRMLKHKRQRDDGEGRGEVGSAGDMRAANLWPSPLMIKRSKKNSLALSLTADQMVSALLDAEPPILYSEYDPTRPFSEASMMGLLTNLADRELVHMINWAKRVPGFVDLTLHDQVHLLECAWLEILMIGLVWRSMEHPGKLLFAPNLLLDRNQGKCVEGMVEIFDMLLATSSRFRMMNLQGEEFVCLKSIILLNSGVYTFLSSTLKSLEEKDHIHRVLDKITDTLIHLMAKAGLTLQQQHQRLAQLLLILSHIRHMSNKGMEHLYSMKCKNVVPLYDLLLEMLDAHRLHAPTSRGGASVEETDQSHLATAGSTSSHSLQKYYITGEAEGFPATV

System in the first test: not listed separately
Put plainly: qHTS assay to identify small molecule antagonists of the thyroid receptor (TR) signaling pathway - cell viability counter screen (AID 743064). Also: nearly all actives have a fitted effect of over 50% in size. Also: potency is read from the fitted curve at half-maximal effect. Particulars: GH3.TRE-Luc viability, CellTiter-Fluor, 24 h; series mostly up to 70.3 µM. In outline: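 CellTiter-Fluor readout, 30 min at 37 °C/5% CO2, following 23.5 h incubation of GH3.TRE-Luc cells with test compound and 1 nM T3 (final).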
Consider `CCCCCCCCBr`, for which the Potency entry is “inactive”.

Turning to `CCOc1cc(OP(=S)(OC)OC)nc(CC)n1`, the Potency result was “inactive”.

Consider `C#CCOC(=O)/C=C(C)/C=C/CC(C)CCCC(C)C` (stereo unspecified), for which the Potency entry is “inactive”.

With `NNCc1ccccc1`, the Potency result is “inactive”.

As to `C#CC(C)(C)O`, the Potency result was “inactive”.

For `CN1COCN(Cc2cnc(Cl)s2)/C1=N\[N+](=O)[O-]`, the Potency result is “inactive”.

In the case of `c1ccc2c(c1)CCNC2`, the Potency result was “inactive”.

Take `Cc1ccc(S(=O)(=O)N[C@@H](CCCCN)C(=O)CCl)cc1`: the Potency is 16.8 µM (active).

For the compound `C=C1CC[C@@]2(O)[C@H]3Cc4ccc(O)c5c4[C@@]2(CCN3CC2CC2)[C@H]1O5`, the Potency entry was “inactive”.

System in the next test: not listed separately
The test is described as follows: qHTS assay to identify small molecule antagonists of the thyroid receptor (TR) signaling pathway (AID 743065). Also: nearly all actives have a fitted effect of over 55% in size. Also: potency is read from the fitted curve at half-maximal effect. Particulars: GH3.TRE-Luc, T3-stimulated luciferase inhibition, 23.5 h; series mostly up to 70.3 µM. In outline: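 GH3.TRE-Luc rat pituitary cells carrying two TR response elements driving luciferase were plated for 4 h, given compound plus 1 nM T3 (final), and incubated 23.5 h at 37 C. ONE-Glo luminescence measured reporter inhibition; CellTiter-Fluor fluorescence tracked cytotoxicity.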
With `CC(Cc1ccccc1)NCCn1cnc2c1c(=O)n(C)c(=O)n2C` (stereo unspecified), the Potency entry is “inactive”.

With `Brc1c(Br)c(Br)c(Br)c(Br)c1Br`, the activity, negative = inhibition was 36% [at 8.44 µM].

Regarding `BrCC1CO1` (stereo unspecified), the Potency entry was “inactive”.

With `CC(C)(C1CCC(O)CC1)C1CCC(O)CC1` (stereo unspecified), the Potency result was “inactive”.

Consider `Cc1ccc(Cl)c(O)c1`, for which the Potency entry was “inactive”.

For `O=C(Cl)C(Cl)(Cl)Cl`, the Potency entry was “inactive”.

Take `O=C(Cl)C(Cl)Cl`: the Potency result is “inactive”.

Turning to `ClCC1CO1` (stereo unspecified), the Potency entry is “inactive”.

With `N#CN=C1SCCN1Cc1ccc(Cl)nc1`, the Potency entry is “inactive”.

Regarding `CCCCOC(C)=O`, the Potency result was “inactive”.

Regarding `Cn1c(N)nc2c3cccnc3ccc21`, the Potency result was “inactive”.

In the case of `C=C(Cl)CCl`, the Potency result was “inactive”.

In the case of `CCNc1nc(Cl)nc(NC(C)(C)C)n1`, the Potency result is “inactive”.

Turning to `C(COCC1CO1)OCC1CO1` (stereo unspecified), the Potency was 43.3 µM (active).

For the compound `COc1ccccc1OC`, the Potency entry is “inactive”.

For `CNC(=O)O/N=C(/CSC)C(C)(C)C`, the Potency entry was “inactive”.

For the compound `CN(C)CCN(C)C`, the Potency result was “inactive”.

As to `CC(C)(C)c1cc(O)ccc1O`, the Potency was 6.68 µM (active) and 61.1 µM (active) and 38.6 µM (active).

On to `OCC(Cl)CCl` (stereo unspecified), for which the Potency entry was “inactive”.

For the compound `O=C(O)C(Br)(Br)Br`, the Potency result was “inactive”.

Turning to `CCOC(=O)CC(SP(=S)(OC)OC)C(=O)OCC` (stereo unspecified), the Potency result was “inactive”.

For the compound `Cc1ccc2c(c1)C1CN(C)CCC1N2` (stereo unspecified), the Potency entry is “inactive”.

In the case of `OP(O)c1ccccc1`, the Potency entry is “inactive”.

Take `CCNP(=S)(OC)O/C(C)=C/C(=O)OC(C)C` (stereo unspecified): the Potency result is “inactive”.

As for `CN(CCO)CCO`, the Potency result was “inactive”.

`CCC(C(N)=O)N1CCCC1=O` (stereo unspecified): the Potency result was “inactive”.

Take `CCN(CCO)CCn1c(Cc2ccccc2)nc2c1c(=O)n(C)c(=O)n2C`: the Potency entry was “inactive”.

For `O=C(Cl)/C=C/C(=O)Cl`, the Potency entry was “inactive”.

For `C=C(C)[C@H]1CN[C@H](C(=O)O)[C@H]1CC(=O)O`, the Potency result is “inactive”.

As for `Cc1ccc2cc(C)ccc2c1`, the Potency result was “inactive”.

With `CC(C)(C)C(=O)Cl`, the Potency result was “inactive”.

A further test has as its system thyroid hormone receptor (rat, GH3 cells). Put plainly: qHTS assay to identify small molecule agonists of the thyroid receptor (TR) signaling pathway (AID 743066; calls by dose curve; also: potency is read from the fitted curve at half-maximal effect). The note with it: GH3.TRE-Luc cells, TR agonist luciferase, 24 h; series mostly up to 83.9 µM.
Take `CC(Cc1ccccc1)NCCn1cnc2c1c(=O)n(C)c(=O)n2C` (stereo unspecified): the Potency result is “inactive”.

With `Brc1c(Br)c(Br)c(Br)c(Br)c1Br`, the activation was -0.0085% [at 8.08 µM].

Turning to `BrCC1CO1` (stereo unspecified), the Potency entry was “inactive”.

On to `CC(C)(C1CCC(O)CC1)C1CCC(O)CC1` (stereo unspecified), for which the Potency entry was “inactive”.

As for `Cc1ccc(Cl)c(O)c1`, the Potency result is “inactive”.

`O=C(Cl)C(Cl)(Cl)Cl`: the Potency entry is “inactive”.

Turning to `O=C(Cl)C(Cl)Cl`, the Potency result was “inactive”.

`ClCC1CO1` (stereo unspecified): the Potency entry is “inactive”.

For the compound `N#CN=C1SCCN1Cc1ccc(Cl)nc1`, the Potency entry is “inactive”.

Consider `C#CC(C)(C)O`, for which the Potency entry was “inactive”.

Regarding `CCCCOC(C)=O`, the Potency result was “inactive”.

On to `Cn1c(N)nc2c3cccnc3ccc21`, for which the Potency result is “inactive”.

Consider `CN1COCN(Cc2cnc(Cl)s2)/C1=N\[N+](=O)[O-]`, for which the Potency result was “inactive”.

In the case of `C=C(Cl)CCl`, the Potency result was “inactive”.

As to `CCNc1nc(Cl)nc(NC(C)(C)C)n1`, the Potency entry is “inactive”.

Regarding `C(COCC1CO1)OCC1CO1` (stereo unspecified), the Potency entry is “inactive”.

For the compound `COc1ccccc1OC`, the Potency result was “inactive”.

Take `CNC(=O)O/N=C(/CSC)C(C)(C)C`: the Potency was 61.1 µM (active).

Take `CN(C)CCN(C)C`: the Potency entry is “inactive”.

In the case of `CC(C)(C)c1cc(O)ccc1O`, the Potency entry was “inactive”.

`OCC(Cl)CCl` (stereo unspecified): the Potency result was “inactive”.

Regarding `O=C(O)C(Br)(Br)Br`, the Potency entry was “inactive”.

In the case of `CCOC(=O)CC(SP(=S)(OC)OC)C(=O)OCC` (stereo unspecified), the Potency entry is “inactive”.

Turning to `Cc1ccc2c(c1)C1CN(C)CCC1N2` (stereo unspecified), the Potency entry is “inactive”.

As for `OP(O)c1ccccc1`, the Potency result was “inactive”.

For `CCNP(=S)(OC)O/C(C)=C/C(=O)OC(C)C` (stereo unspecified), the Potency result was “inactive”.

Take `CN(CCO)CCO`: the Potency entry was “inactive”.

`CCC(C(N)=O)N1CCCC1=O` (stereo unspecified): the Potency result is “inactive”.

For the compound `CCN(CCO)CCn1c(Cc2ccccc2)nc2c1c(=O)n(C)c(=O)n2C`, the Potency result was “inactive”.

`O=C(Cl)/C=C/C(=O)Cl`: the Potency result is “inactive”.

For `C=C(C)[C@H]1CN[C@H](C(=O)O)[C@H]1CC(=O)O`, the Potency entry was “inactive”.

With `Cc1ccc2cc(C)ccc2c1`, the Potency result was “inactive”.

On to `CC(C)(C)C(=O)Cl`, for which the Potency entry was “inactive”.

In another test the target is Estrogen receptor (Homo sapiens) (UniProt P03372). The test is described as follows: qHTS assay to identify small molecule antagonists of the estrogen receptor alpha (ER-alpha) signaling pathway (AID 743069; active = well fitted curve in the direction sought with a large enough effect in the signal ratio in the repeat runs, not every such curve was filed as active; the % refers to the signal ratio). Particulars: HEK293 ER-alpha-UAS-bla, beta-lactamase ratio, antagonist mode; series mostly up to 69.4 µM. The essentials:
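Screening used a UAS-driven beta-lactamase reporter integrated into HEK293 cells expressing ER-alpha, stimulated with 17beta-estradiol alongside test compounds over 18 hr at 37C; signal came from LiveBLAzer B/G FRET fluorescence.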
With `CC(Cc1ccccc1)NCCn1cnc2c1c(=O)n(C)c(=O)n2C` (stereo unspecified), the Potency result was “inactive”.

`Brc1c(Br)c(Br)c(Br)c(Br)c1Br`: the activity, negative = inhibition is -6.9% [at 6.71 µM].

Consider `BrCC1CO1` (stereo unspecified), for which the Potency result was “inactive”.

Consider `CC(C)(C1CCC(O)CC1)C1CCC(O)CC1` (stereo unspecified), for which the Potency entry was “inactive”.

Consider `CCOc1cc(OP(=S)(OC)OC)nc(CC)n1`, for which the Potency entry is “inactive”.

For `Cc1ccc(Cl)c(O)c1`, the Potency result was “inactive”.

Take `O=C(Cl)C(Cl)(Cl)Cl`: the Potency result was “inactive”.

In the case of `O=C(Cl)C(Cl)Cl`, the Potency entry was “inactive”.

Take `ClCC1CO1` (stereo unspecified): the Potency result was “inactive”.

As to `N#CN=C1SCCN1Cc1ccc(Cl)nc1`, the Potency result was “inactive”.

As for `C#CCOC(=O)/C=C(C)/C=C/CC(C)CCCC(C)C` (stereo unspecified), the Potency entry was “inactive”.

For `CCCCOC(C)=O`, the Potency result is “inactive”.

Turning to `Cn1c(N)nc2c3cccnc3ccc21`, the Potency entry was “inactive”.

For the compound `C=C(Cl)CCl`, the Potency result is “inactive”.

Turning to `CCNc1nc(Cl)nc(NC(C)(C)C)n1`, the Potency result is “inactive”.

For `C(COCC1CO1)OCC1CO1` (stereo unspecified), the Potency entry was “inactive”.

With `COc1ccccc1OC`, the Potency result was “inactive”.

Turning to `CNC(=O)O/N=C(/CSC)C(C)(C)C`, the Potency result is “inactive”.

As for `CN(C)CCN(C)C`, the Potency entry is “inactive”.

With `CC(C)(C)c1cc(O)ccc1O`, the Potency entry is “inactive”.

Regarding `OCC(Cl)CCl` (stereo unspecified), the Potency result is “inactive”.

For `O=C(O)C(Br)(Br)Br`, the Potency result was “inactive”.

As for `CCOC(=O)CC(SP(=S)(OC)OC)C(=O)OCC` (stereo unspecified), the Potency result is “inactive”.

For `Cc1ccc2c(c1)C1CN(C)CCC1N2` (stereo unspecified), the Potency entry was “inactive”.

On to `OP(O)c1ccccc1`, for which the Potency entry is “inactive”.

With `CCNP(=S)(OC)O/C(C)=C/C(=O)OC(C)C` (stereo unspecified), the Potency entry is “inactive”.

Turning to `CN(CCO)CCO`, the Potency result is “inactive”.

Regarding `Cc1ccc(S(=O)(=O)N[C@@H](CCCCN)C(=O)CCl)cc1`, the Potency result is “inactive”.

With `CCC(C(N)=O)N1CCCC1=O` (stereo unspecified), the Potency entry was “inactive”.

For `CCN(CCO)CCn1c(Cc2ccccc2)nc2c1c(=O)n(C)c(=O)n2C`, the Potency result is “inactive”.

`O=C(Cl)/C=C/C(=O)Cl`: the Potency result was “inactive”.

Turning to `C=C(C)[C@H]1CN[C@H](C(=O)O)[C@H]1CC(=O)O`, the Potency entry was “inactive”.

As to `CC(C)(C)C(=O)Cl`, the Potency entry is “inactive”.
